High-throughput results (PubChem)
The sample as a whole holds a higher share of hits than the screen did.
NOMO-1 viab = NOMO-1 AML cell viability reduction, primary screen, STK33 inhibitor project, CellTiter-Glo luminescence. NOMO-1 AML viability, 72 h. inhibition, % (test concentration not listed). 37,000 compounds, 7.5% hits. AID 2330, 2010; in the data active means inhibition above about 80%; inconclusive means no clear call, values can overlap the other calls
STK33 kin inh = STK33 kinase inhibitors, primary screen, biochemical, luminescence, ADP-Glo, MBP substrate; inhibition, % at 12.5 µM; 27,000 compounds, 0.44% hits; AID 2322, 2010; in the data active means inhibition above about 20%; inconclusive means no clear call, values can overlap the other calls
Target sequence (Q9BYT3 whole entry, looked up): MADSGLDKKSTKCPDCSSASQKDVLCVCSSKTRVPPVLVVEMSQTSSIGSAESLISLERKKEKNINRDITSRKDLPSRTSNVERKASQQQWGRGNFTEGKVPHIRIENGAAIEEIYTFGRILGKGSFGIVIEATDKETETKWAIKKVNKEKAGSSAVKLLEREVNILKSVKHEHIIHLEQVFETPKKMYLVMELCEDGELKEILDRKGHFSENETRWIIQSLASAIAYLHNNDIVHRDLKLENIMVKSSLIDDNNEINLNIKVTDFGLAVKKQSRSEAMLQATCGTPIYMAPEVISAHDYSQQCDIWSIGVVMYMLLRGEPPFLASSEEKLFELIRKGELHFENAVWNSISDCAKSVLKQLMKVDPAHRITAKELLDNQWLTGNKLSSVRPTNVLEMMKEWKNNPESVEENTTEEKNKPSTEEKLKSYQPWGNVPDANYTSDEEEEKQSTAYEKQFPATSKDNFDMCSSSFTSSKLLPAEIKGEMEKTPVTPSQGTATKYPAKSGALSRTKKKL
PD-1 reverse act = activators reversing PD-1 mediated T-cell inhibition, primary screen, luminescence, primary human CD4 T cells, PD-L1 beads. CellTiter-Glo 96 h. activation, % (concentration not given with the values). 29,000 tested, under 10 active. AID 2316, 2010; call rule not given here;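 further: 0% = median vehicle wells and 100% = positive control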
* = called active by the depositor; ? = inconclusive; nt = no result shown.

SMILES	NOMO-1 viab	STK33 kin inh	PD-1 reverse act
COc1ccc(NC(=O)Nc2cccc3c2O[C@H](CN(C)Cc2ccccc2)[C@H](C)CN([C@@H](C)CO)C3=O)cc1	33	nt	2
COC(=O)c1cccc(NC(=O)CN2C(=O)c3ccccc3S2(=O)=O)c1C	27	-1	nt
c1cncc(C2OCC3(CO2)COC(c2cccnc2)OC3)c1 (stereo not given)	-25	nt	0
COC(=O)Cc1c(C)c2cc(Cl)c(OC(C)C(C)=O)cc2oc1=O (stereo not given)	-15	-3	nt
C[C@H](CO)N1C[C@H](C)[C@H](CN(C)Cc2ccc(C(=O)Nc3ccccc3N)cc2)Oc2c(NC(=O)C3CCCCC3)cccc2C1=O	127*	nt	-2
Cc1nn(C)c(C)c1CN1CCN(C(=S)Nc2ccc(S(N)(=O)=O)cc2)CC1	-4	-1	2
C[C@@H]1CN([C@H](C)CO)C(=O)c2cc(NC(=O)Cc3ccccc3)ccc2O[C@H]1CN(C)Cc1ccc(C(=O)Nc2ccccc2N)cc1	61	nt	0
C[C@H]1CN([C@@H](C)CO)C(=O)c2cccc(NC(=O)Nc3ccc(C(F)(F)F)cc3)c2O[C@H]1CN(C)C(=O)Nc1ccc(F)cc1	?	nt	-5
N#Cc1ccc(NC(=O)CCCn2cc([N+](=O)[O-])cn2)cc1	-8	-6	nt
C[C@H](CO)N1C[C@H](C)[C@@H](CN(C)Cc2ccc3c(c2)OCO3)Oc2ccc(NC(=O)Nc3cccc4ccccc34)cc2C1=O	43	nt	-1
Cc1sc2ncnc(SCC(=O)NCc3ccccc3)c2c1C	21	1	-1
COC(=O)c1c(NC(=S)Nc2ccc(S(=O)(=O)N3CCOCC3)cc2)sc2c1CCC(C)C2 (stereo not given)	nt	0	nt
O=C(NCc1ccco1)C1CC(c2ccccc2O)=NO1 (stereo not given)	19	2	nt
C[C@@H]1CN([C@@H](C)CO)C(=O)c2cc(NC(=O)Nc3ccc(C(F)(F)F)cc3)ccc2O[C@H]1CN(C)S(=O)(=O)c1cccs1	93*	nt	nt
O=C1C=C(NC2CCCC2)CC(c2ccccc2)C1 (stereo not given)	111*	nt	0
COc1ccc(C(=O)NC(CC(=O)O)c2ccc(Cl)cc2)cc1 (stereo not given)	-8	-2	2
C[C@@H]1CN([C@H](C)CO)C(=O)c2cc(NC(=O)Nc3ccc(F)cc3)ccc2O[C@@H]1CN(C)Cc1ccc(Oc2ccccc2)cc1	124*	nt	-2
O=C(NCc1ccco1)c1cnn2c(C(F)F)cc(C3CC3)nc12	23	3	nt
O=C(c1cccc2ccccc12)N1CCc2ccccc21	43	nt	-2
C[C@H]1CN([C@@H](C)CO)C(=O)Cc2cc(NC(=O)Nc3ccc(F)cc3)ccc2O[C@@H]1CN(C)S(=O)(=O)c1ccc(F)cc1	25	-2	0
C[C@H](CO)N1C[C@H](C)[C@H](CN(C)S(=O)(=O)c2ccccc2)Oc2ccc(NC(=O)Nc3ccc(C(F)(F)F)cc3)cc2CC1=O	128*	2	-6
COc1ccccc1NC(=O)CSc1nnc(-c2ccc([N+](=O)[O-])cc2)n1-c1ccccc1	40	-3	-1
O=C(NCc1ccco1)c1cncc(Br)c1	4	4	0
c1ccc(C2C3=C(CCCC3)SC3=C2CCCC3)cc1	98*	nt	-1
COc1ccc(S(=O)(=O)Nc2ccc3c(c2)CC(=O)N([C@@H](C)CO)C[C@H](C)[C@@H](CN(C)Cc2ccc(Cl)c(Cl)c2)O3)cc1	88*	nt	4
SMILES	NOMO-1 viab	STK33 kin inh	PD-1 reverse act
Cc1nnc(N2C(=O)C(=O)C(C(=O)c3ccco3)C2c2cccc(Oc3ccccc3)c2)s1 (stereo not given)	-2	0	1
C[C@@H]1CN([C@H](C)CO)C(=O)Cc2cc(NC(=O)NC3CCCCC3)ccc2O[C@@H]1CN(C)Cc1ccc(Cl)c(Cl)c1	114*	-1	-9
C[C@H](CO)N1C[C@H](C)[C@@H](CN(C)Cc2ccc(C(F)(F)F)cc2)Oc2ccc(NS(=O)(=O)c3ccc(Cl)cc3)cc2C1=O	68	-2	-6
NC(=O)NC(=O)Cc1ccccc1	27	2	nt
C[C@H]1CN([C@@H](C)CO)C(=O)Cc2cc(NC(=O)Nc3ccccc3)ccc2O[C@H]1CN(C)S(=O)(=O)c1ccccc1	39	-4	2
C[C@@H]1CN([C@H](C)CO)C(=O)Cc2cc(NC(=O)Nc3cccc4ccccc34)ccc2O[C@@H]1CN(C)Cc1ccc2c(c1)OCO2	116*	1	-1
O=C(Nc1ccccc1)Nc1ccccc1	36	0	-2
Cc1ccc(S(=O)(=O)Nc2ccc3c(c2)CC(=O)N([C@H](C)CO)C[C@H](C)[C@H](CN(C)Cc2ccc(-c4ccccc4)cc2)O3)cc1	84*	5	nt
Cc1ccc(C)c(NC(=O)CSc2nc(-c3ccccc3)cc(C(F)(F)F)n2)c1	27	1	nt
